# Results published in PMC4081100, “A DNA-binding-site landscape and regulatory network analysis for NAC transcription factors in Arabidopsis thaliana”.
# Assays:
# Experiment in all cases: universal protein binding microarray (PBM); transcription factors of Arabidopsis thaliana; high values mean tight binding
# [1] = target: T1, GST-ANAC092(1-176) (Arabidopsis thaliana, UniProt Q9FKA0 1-176); conditions: protein: recombinant; tags: GST; chain copies: 2; dsDNA, one strand shown
# T1 sequence: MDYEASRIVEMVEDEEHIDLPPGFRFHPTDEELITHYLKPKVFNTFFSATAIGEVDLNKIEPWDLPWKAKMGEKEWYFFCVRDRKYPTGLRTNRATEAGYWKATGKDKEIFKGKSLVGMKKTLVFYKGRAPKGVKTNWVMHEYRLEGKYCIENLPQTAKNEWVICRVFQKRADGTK
# How it was run: (§1)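 GST-tagged NAC-domain, full-length or DNA-binding-domain proteins were induced in cells, with zinc acetate added for zinc-finger proteins. They were purified on glutathione–Sepharose 4B and quantified by A280 or anti-GST western blot. Each was applied at 200 to 500 nM final, in duplicate, to custom all-10-mer Agilent 4 × 180K arrays made double-stranded by primer extension, with gapped and ungapped 8-mers scored. Binding is the normalised enrichment score (E-score).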
# [2] = target: T2, GST-ANAC019 NAC domain (Arabidopsis thaliana, UniProt Q9C932 14-162); conditions: protein: recombinant; tags: GST; chain copies: 2; dsDNA, one strand shown
# T2 sequence: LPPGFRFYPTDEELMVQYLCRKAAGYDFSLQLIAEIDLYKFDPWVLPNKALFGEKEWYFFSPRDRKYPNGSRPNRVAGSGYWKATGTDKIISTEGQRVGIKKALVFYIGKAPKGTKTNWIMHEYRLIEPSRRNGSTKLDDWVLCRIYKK
# How it was run: as §1
# [3] = target: T3, GST-ANAC055(1-171) (Arabidopsis thaliana, UniProt Q9LDY8 1-171); conditions: protein: recombinant; tags: GST; chain copies: 2; dsDNA, one strand shown
# T3 sequence: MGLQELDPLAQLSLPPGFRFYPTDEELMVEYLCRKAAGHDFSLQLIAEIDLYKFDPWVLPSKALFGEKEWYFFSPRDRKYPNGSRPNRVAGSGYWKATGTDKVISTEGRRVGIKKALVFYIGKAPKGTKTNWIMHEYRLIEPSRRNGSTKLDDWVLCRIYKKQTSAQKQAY
# How it was run: as §1
# [4] = target: T4, GST-ATAF1 NAC domain (Arabidopsis thaliana, UniProt Q39013 7-158); conditions: protein: recombinant; tags: GST; chain copies: 2; dsDNA, one strand shown
# T4 sequence: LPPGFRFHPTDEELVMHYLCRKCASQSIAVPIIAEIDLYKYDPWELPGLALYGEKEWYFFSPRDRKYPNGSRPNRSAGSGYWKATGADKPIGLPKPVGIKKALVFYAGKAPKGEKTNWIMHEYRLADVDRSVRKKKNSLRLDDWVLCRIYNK
# How it was run: as §1
# [5] = target: T5, GST-ANAC092(1-285) full length (Arabidopsis thaliana, UniProt Q9FKA0 1-285); conditions: protein: recombinant; tags: GST; chain copies: 2; dsDNA, one strand shown
# T5 sequence: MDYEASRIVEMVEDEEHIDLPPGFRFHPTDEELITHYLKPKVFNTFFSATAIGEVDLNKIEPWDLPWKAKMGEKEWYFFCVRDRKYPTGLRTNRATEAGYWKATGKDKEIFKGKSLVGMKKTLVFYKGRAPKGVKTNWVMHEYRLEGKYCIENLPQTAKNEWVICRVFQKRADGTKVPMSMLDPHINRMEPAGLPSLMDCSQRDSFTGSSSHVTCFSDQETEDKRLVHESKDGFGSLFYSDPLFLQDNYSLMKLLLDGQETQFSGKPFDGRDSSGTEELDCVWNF
# How it was run: as §1
# [6] = target: T6, GST-NAP(1-166) (Arabidopsis thaliana, UniProt O49255 1-166); conditions: protein: recombinant; tags: GST; chain copies: 2; dsDNA, one strand shown
# T6 sequence: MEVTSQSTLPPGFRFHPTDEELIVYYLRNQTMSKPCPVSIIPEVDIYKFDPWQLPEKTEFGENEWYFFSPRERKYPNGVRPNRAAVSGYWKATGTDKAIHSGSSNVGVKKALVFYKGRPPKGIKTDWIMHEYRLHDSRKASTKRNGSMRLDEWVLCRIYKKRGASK
# How it was run: as §1
# [7] = target: T7, GST-NST2(1-184) (Arabidopsis thaliana, UniProt Q9M274 1-184); conditions: protein: recombinant; tags: GST; chain copies: 2; dsDNA, one strand shown
# T7 sequence: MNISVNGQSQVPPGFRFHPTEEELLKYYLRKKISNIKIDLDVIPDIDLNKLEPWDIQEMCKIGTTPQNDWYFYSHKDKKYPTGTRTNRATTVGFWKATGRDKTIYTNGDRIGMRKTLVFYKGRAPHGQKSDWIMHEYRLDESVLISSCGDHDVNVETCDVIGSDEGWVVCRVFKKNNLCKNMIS
# How it was run: as §1
# [8] = target: T8, GST-NTL8 NAC domain (Arabidopsis thaliana, UniProt Q9XIN7 14-156); conditions: protein: recombinant; tags: GST; chain copies: 2; dsDNA, one strand shown
# T8 sequence: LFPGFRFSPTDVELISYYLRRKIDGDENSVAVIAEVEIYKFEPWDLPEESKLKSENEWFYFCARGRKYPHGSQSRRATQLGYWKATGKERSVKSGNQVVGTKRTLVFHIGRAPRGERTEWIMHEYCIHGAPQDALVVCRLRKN
# How it was run: as §1
# [9] = target: T9, GST-SND1(1-203) (Arabidopsis thaliana, UniProt Q9LPI7 1-203); conditions: protein: recombinant; tags: GST; chain copies: 2; dsDNA, one strand shown
# T9 sequence: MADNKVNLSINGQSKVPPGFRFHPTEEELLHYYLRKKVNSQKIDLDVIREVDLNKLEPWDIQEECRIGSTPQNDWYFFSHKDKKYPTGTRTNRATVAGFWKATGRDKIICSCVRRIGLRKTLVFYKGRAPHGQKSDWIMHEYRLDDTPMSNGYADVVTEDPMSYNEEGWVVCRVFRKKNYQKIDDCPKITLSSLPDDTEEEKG
# How it was run: as §1
# [10] = target: T10, GST-VND3 NAC domain (Arabidopsis thaliana, UniProt Q9FH59 12-162); conditions: protein: recombinant; tags: GST; chain copies: 2; dsDNA, one strand shown
# T10 sequence: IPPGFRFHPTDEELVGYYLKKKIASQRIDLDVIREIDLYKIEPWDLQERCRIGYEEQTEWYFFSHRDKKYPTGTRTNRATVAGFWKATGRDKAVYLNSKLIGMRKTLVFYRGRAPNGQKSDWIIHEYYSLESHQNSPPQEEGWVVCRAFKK
# How it was run: as §1
# [11] = target: T11, GST-VND7 NAC domain (Arabidopsis thaliana, UniProt Q9C8W9 9-158); conditions: protein: recombinant; tags: GST; chain copies: 2; dsDNA, one strand shown
# T11 sequence: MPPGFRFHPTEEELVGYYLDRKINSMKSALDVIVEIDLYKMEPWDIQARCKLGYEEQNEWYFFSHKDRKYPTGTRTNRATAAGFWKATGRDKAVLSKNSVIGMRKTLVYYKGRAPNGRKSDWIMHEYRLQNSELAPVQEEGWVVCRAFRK
# How it was run: as §1
# [12] = target: GST-NTL6(1-168) (Arabidopsis thaliana, UniProt Q9SCK6 1-168); conditions: protein: recombinant; tags: GST; chain copies: 2; dsDNA, one strand shown
# Chain of GST-NTL6(1-168) (Q9SCK6 1-168): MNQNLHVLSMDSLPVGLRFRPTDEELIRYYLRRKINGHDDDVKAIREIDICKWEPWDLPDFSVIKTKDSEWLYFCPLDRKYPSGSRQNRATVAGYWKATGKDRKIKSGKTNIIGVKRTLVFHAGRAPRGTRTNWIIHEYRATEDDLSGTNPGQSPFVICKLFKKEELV
# How it was run: as §1
# [13] = target: GST-WRKY1(266-371) (Arabidopsis thaliana, UniProt Q9SI37 266-371); conditions: protein: recombinant; tags: GST; dsDNA, one strand shown
# Chain of GST-WRKY1(266-371) (Q9SI37 266-371): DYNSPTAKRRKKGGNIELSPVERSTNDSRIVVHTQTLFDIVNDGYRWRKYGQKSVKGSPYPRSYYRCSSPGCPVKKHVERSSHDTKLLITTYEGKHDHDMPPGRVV
# How it was run: as §1
Sequence,binding signal [1] [E-score],binding signal [2] [E-score],binding signal [3] [E-score],binding signal [4] [E-score],binding signal [5] [E-score],binding signal [6] [E-score],binding signal [7] [E-score],binding signal [8] [E-score],binding signal [9] [E-score],binding signal [10] [E-score],binding signal [11] [E-score],binding signal [12] [E-score],binding signal [13] [E-score]
CTACGCAA,0.427,0.316,0.207,0.267,0.447,0.196,0.364,0.126,0.488,0.365,0.349,,
GACACGCA,0.43,0.358,0.275,0.304,0.455,0.283,0.0949,0.0711,0.242,0.208,0.318,,
GTGCCGTA,0.427,0.467,0.432,0.413,0.449,0.412,0.263,0.102,0.377,0.443,0.453,,
GCACGGCA,0.449,0.472,0.448,0.361,0.461,0.41,0.164,,0.107,0.408,0.461,,
TGGCGTAA,0.44,0.0928,0.127,0.16,0.439,0.101,0.346,,0.482,0.191,0.246,,
AACACGTT,0.375,0.262,0.284,0.228,0.426,0.259,0.222,0.132,0.202,0.281,0.203,,
CGTACGCA,0.392,0.359,0.328,0.291,0.433,0.365,0.24,0.0905,0.32,0.378,0.341,,
ACGTTACG,0.389,0.302,0.299,0.268,0.441,0.341,0.287,0.13,0.44,0.333,0.39,,
ACGCAACG,0.46,0.327,0.23,0.27,0.463,0.387,0.3,0.113,0.461,0.278,0.316,,
CACGCCAA,0.443,0.185,0.159,0.16,0.451,0.114,0.3,0.0657,0.334,0.0966,0.114,,
ACGGAACT,0.292,0.468,0.438,0.392,0.277,0.452,0.159,0.109,0.178,0.417,0.445,,
ACGTTACC,0.458,0.263,0.197,0.195,0.467,0.218,0.331,0.384,0.462,0.249,0.176,,
AATGCGTA,0.371,,0.0991,0.142,0.387,0.183,0.212,,0.414,0.148,0.118,,
GTTAAGGA,0.116,0.178,0.165,0.11,0.0916,,0.16,0.273,0.276,0.176,,0.424,0.0559
